# CYP2C9 inhib = inhibitors of human CYP2C9; hit rate 20% among 96,000; P11712; inhibition, % at 5 µM; CYP2C9 Supersomes, luciferin-H conversion, luminescence;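 active = blocking of liver enzyme CYP2C9 beyond about 50% at 5 µM, limit read from the data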
# CYP2C19 inh = blocks human cytochrome P450 2C19 | P33261 | CYP2C19 Supersomes, luciferin-H EGE luminescence, 30 min | inhibition, % at 5 µM | hit rate 21% among 96,000 | AID 778;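 active = CYP2C19 inhibition above a set limit at 5 µM in the primary screen, cut at about 50% in these data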;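 also: plate controls were negative control wells for no effect and 2.5 mM tranylcypromine positive control for full effect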
# PLAP act = activates human placental alkaline phosphatase. purified PLAP enzyme, luminescent substrate read-out; active compounds read high. activation fold at 20 µM. hit rate 1.2% among 96,000; in the data active = activation fold above about 2
# Target sequence (P05187 whole entry, looked up): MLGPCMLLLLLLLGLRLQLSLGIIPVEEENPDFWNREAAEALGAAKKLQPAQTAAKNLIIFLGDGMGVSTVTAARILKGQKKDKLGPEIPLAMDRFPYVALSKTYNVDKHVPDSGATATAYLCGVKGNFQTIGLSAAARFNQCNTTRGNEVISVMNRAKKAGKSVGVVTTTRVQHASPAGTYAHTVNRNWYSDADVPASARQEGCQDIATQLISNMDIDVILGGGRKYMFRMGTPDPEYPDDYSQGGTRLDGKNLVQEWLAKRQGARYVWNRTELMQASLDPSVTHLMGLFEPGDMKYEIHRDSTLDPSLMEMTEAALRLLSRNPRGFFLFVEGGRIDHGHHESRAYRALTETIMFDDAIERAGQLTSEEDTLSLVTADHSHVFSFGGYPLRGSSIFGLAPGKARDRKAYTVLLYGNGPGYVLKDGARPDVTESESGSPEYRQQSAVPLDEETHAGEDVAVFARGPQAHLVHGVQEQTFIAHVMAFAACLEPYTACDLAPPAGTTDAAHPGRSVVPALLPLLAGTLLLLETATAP
# CYP2C19 activ = cytochrome P450 2C19 (human) activation. recombinant CYP2C19, luciferin-H EGE luminescence; active compounds read high; 0 = fully inhibited enzyme, 1 = untreated enzyme. P33261. 96,000 tested, under 10 active. activation factor at 5 µM. AID 1025;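 active = activation factor of at least 2 at 5 µM in the primary screen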;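 also: 0 = wells with 2.5 mM tranylcypromine and 1 = vehicle-only wells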
# CYP2C9 act = activators of human CYP2C9; P11712; recombinant CYP2C9, luciferin-H conversion, luminescence; active compounds read high; factor 1 = untreated enzyme, 0 = blocked; activation factor at 5 µM; hit rate 1.4% among 96,000;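 active = activation factor of 2 or more for CYP2C9 at a 5 µM dose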;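 also: 0 = sulfaphenazole-blocked wells and 1 = vehicle-only wells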
# The depositor's hits bear a star. Shown are actives, neighbours in structure and some others; about 31% of the full set was active somewhere.
SMILES,CYP2C9 inhib,CYP2C19 inh,PLAP act,CYP2C19 activ,CYP2C9 act
Cc1ccc(-c2nc(CS(=O)(=O)CC(=O)N3CC(C)CC(C)C3)c(C)o2)cc1 (stereo not given),71*,41,1.5,0.6,0.3
COC(=O)C1=C(C)N=C2SCCC(=O)N2C1c1cccs1 (stereo not given),40,17,0.9,0.8,0.6
O=[N+]([O-])c1ccc(CSc2nc3ccccc3o2)cc1,21,16,1,0.8,0.8
CON(C)c1nc(OCCNC(=O)OCc2ccc(Cl)cc2Cl)nc(N(C)C)n1,63*,36,1.2,0.6,0.4
CCn1c(Cc2ccc(OC)cc2)nnc1SCC(=O)Nc1nc2ccccc2s1,20,18,1,0.8,0.8
N#Cc1cc2ccccc2nc1SCC(=O)Nc1ccc(S(=O)(=O)N2CCCC2)cc1,90*,38,1.5,0.6,0.1
Clc1ccc(OCCCn2cncn2)cc1Cl,92*,99*,1.1,0,0.1
c1ccc(CCNc2ncnc3nc[nH]c23)cc1,13,38,2.2*,0.6,0.9
COC(=O)c1ccccc1NC(=O)CSc1nnc(CNS(=O)(=O)c2ccc(C)cc2)n1C,94*,52*,1.1,0.5,0.1
CC(=O)N1CCN(CC(=O)Nc2c(Cl)cc(Cl)cc2Cl)CC1,17,9,1.5,0.9,0.8
CC(=O)C1=C(C)NC(=O)NC1c1cccc(O)c1 (stereo not given),-2,45,1.1,0.5,1
CC(C)CCn1nnnc1C(c1ccc(F)cc1)N1CCN(C(=O)c2ccco2)CC1 (stereo not given),96*,63*,1.3,0.4,0
CC(=O)N(CCC(c1ccccc1)c1ccco1)Cc1cccs1 (stereo not given),43,32,1.4,0.7,0.6
COc1ccc(C2Nc3ccccc3C(=O)N2Cc2ccccc2)cc1CSc1ccccn1 (stereo not given),23,7,1,0.9,0.8
CCC(Sc1nc2ccccc2c(=O)[nH]1)C(=O)O (stereo not given),3,-10,1,1.1,1
CC(=O)C1=C(O)C(=O)N(c2cc(C(C)(C)C)on2)C1c1ccc(Br)cc1 (stereo not given),41,4,1.2,1,0.6
COc1cccc(NC(=O)Cn2c(=O)n(CCCC(=O)NCc3ccco3)c(=O)c3ccccc32)c1,18,30,1.1,0.7,0.8
CC(C)Cn1c(SCc2nnc(-c3cccs3)o2)nc(O)cc1=O,75*,24,1.4,0.8,0.3
N#CC1=C(SCC(=O)Nc2ccccc2)NC(=O)CC1c1ccc(O)cc1 (stereo not given),34,71*,0.9,0.3,0.7
CCOC(=O)C1=C(C)N=C2c3ccccc3C(=O)C2C1c1ccc(C)cc1 (stereo not given),69*,24,1.2,0.8,0.3
CCCCNC(=O)CN1CCC2(O)CCCCC2C1c1ccccc1OC (stereo not given),41,42,1.5,0.6,0.6
OC(COCC1COc2ccccc2O1)CN1CCN(c2ccccc2F)CC1 (stereo not given),0,8,1.3,0.9,1
CO/N=C/NC(=O)c1c(OC)ccnc1Oc1ccccc1,-16,-4,1,1,1.2
COc1ccc(CC(=O)NC(=S)Nc2ccc(S(=O)(=O)NC(C)(C)C)cc2)cc1,43,16,0.9,0.8,0.6
Cc1ccccc1-n1nnnc1-c1ccccc1,27,70*,1,0.3,0.7
SMILES,CYP2C9 inhib,CYP2C19 inh,PLAP act,CYP2C19 activ,CYP2C9 act
CCCc1cc(=O)[nH]c(SCC(=O)N2CCN(c3ccc(F)cc3)CC2)n1,-8,-4,1.3,1,1.1
Cc1cc(C)c(OCCN2C(=O)NC(C)(C)C2=O)c(Cl)c1,36,96*,1.2,0,0.6
CCOC(=O)N1CCN(C(=O)c2sc3nc(-c4ccc(F)cc4)cn3c2C)CC1,69*,64*,1.5,0.4,0.3
CC(=O)N(C)C1(c2nnnn2CCOC(=O)Nc2cccc3ccccc23)CCCC1,0,18,1.2,0.8,1
COc1ccc2c(Cl)c(C(N)=O)sc2c1,-17,2,0.9,1,1.2
Cc1nn(Cc2ccccc2)c(C)c1C(=O)OCC(=O)c1cc(C)n(CC(F)(F)F)c1C,10,53*,1.6,0.5,0.9
CC1CN(C2CCN(S(=O)(=O)Cc3ccccc3)CC2)CC(C)O1 (stereo not given),2,-9,0.8,1.1,1
COc1ccc(C2(O)CCN(C(=O)NC3CCCCC3)CC2)cc1,-1,-9,1,1.1,1
O=C(O)c1ccccc1C(=O)NCC(O)COCC1CC=CCC1 (stereo not given),13,92*,1.1,0.1,0.9
CCOC(=O)N1CCC(NC(=O)c2cc(C)c3c(C)nn(-c4ccccc4)c3n2)CC1,-13,1,1.1,1,1.1
CN(CC(=O)N1CCN(c2cccc(Cl)c2)CC1)S(=O)(=O)c1cccs1,81*,82*,1.7,0.2,0.2
O=C(CCN1C(=O)C2CC=C(Cl)CC2C1=O)Nc1ccccc1O (stereo not given),42,59*,1.1,0.4,0.6
CCSc1nnc(NC(=O)Cc2ccc(OC)c(S(=O)(=O)N3CCOCC3)c2)s1,30,-4,1.1,1,0.7
Cc1ccc(CNC(=O)c2ccc(NS(=O)(=O)c3c(C)noc3C)cc2)cc1,70*,4,1.2,1,0.3
Cc1ccc(OCc2ccoc2C(=O)O)cc1C,-14,-2,1,1,1.1
O=C(NCc1ccc2c(c1)OCO2)c1cccc(S(=O)(=O)N2CCOCC2)c1,35,14,0.9,0.9,0.6
Cn1cccc1CC(=O)N/N=C\c1cccs1,9,21,1,0.8,0.9
CCOc1nc(NCc2ccco2)nc(Nc2ccc(OC)cc2)n1,35,32,0.8,0.7,0.6
O=C(c1cc2c(s1)CCCCC2)N1CCN(c2ncccn2)CC1,92*,69*,1.1,0.3,0.1
Cc1cc(C)c(C#N)c(SCC(=O)c2cccs2)n1,62*,96*,0.9,0,0.4
O=C(Cc1c(O)c2ccccc2[nH]c1=O)OC1CCCCC1,-1,-1,0.9,1,1
CCOC(=O)CSc1nnc(CNC(=O)c2cccs2)n1CCc1ccccc1,14,36,1.1,0.6,0.9
Cc1ccc(C2CC(c3ccco3)n3ncnc3N2)cc1 (stereo not given),34,91*,1.3,0.1,0.7
COc1ccc(NC(=O)CSc2[nH]c(=O)cc(C)c2C#N)cc1OC,33,34,0.9,0.7,0.7
c1cncc(-c2noc(-c3cccc4ccccc34)n2)c1,10,30,1,0.7,0.9
O=C(NC1=NCCS1)c1csc2ccccc12,-12,44,1,0.6,1.1
